Assay outcomes from PubChem.
PGE2 EP2 inh = EP2 receptor (human) inhibition | P43116 | C6 glioma cells expressing human EP2, cAMP TR-FRET; cells stimulated with saturating PGE2 | inhibition, % at 25 µM | actives 0.52% (n = 260,000);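 active = percent inhibition above 40 after rounding to a whole number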;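 note: rat C6 glioma host cells with rolipram phosphodiesterase inhibitor present; the protocol text gives 20 µM as final concentration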
Target sequence (P43116 whole entry, looked up): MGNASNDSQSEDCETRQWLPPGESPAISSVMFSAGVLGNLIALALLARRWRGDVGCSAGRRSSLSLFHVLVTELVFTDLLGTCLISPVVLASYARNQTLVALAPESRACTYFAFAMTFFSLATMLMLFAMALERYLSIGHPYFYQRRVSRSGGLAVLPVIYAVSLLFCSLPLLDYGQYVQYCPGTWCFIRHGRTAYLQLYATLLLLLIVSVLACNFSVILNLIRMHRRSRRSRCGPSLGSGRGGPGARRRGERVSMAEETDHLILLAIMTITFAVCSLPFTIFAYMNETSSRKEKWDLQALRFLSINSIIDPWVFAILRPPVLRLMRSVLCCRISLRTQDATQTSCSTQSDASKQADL
EP2 modulator = modulates human prostaglandin E2 receptor EP2 signaling; induction, % at 25 µM; EP2-expressing cells, cAMP HTRF FRET, PGE2 co-stimulation; actives 0.83% (n = 260,000);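 active = compounds whose cAMP rise, as percent of the full-agonist control response, exceeds 60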;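 note: rat C6 glioma line stably carrying human EP2 under a CMV promoter; the protocol text gives 20 µM as final concentration; 100% = response of wells given 1 µM PGE2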
S1P4 antagonist = blocks the human S1P4 receptor; O95977; S1P4-expressing cells, antagonist mode, reporter read-out; inhibition, % at 4.98 µM; actives 0.26% (n = 220,000); AID 1510; in the data active = inhibition above about 29%;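 note: 0% = wells stimulated with agonist and 100% = vehicle wells without agonist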
S1P4 ag = human S1P4 receptor agonism; O95977; S1P4-expressing cell line, agonist reporter assay; activation, % at 4.98 µM; actives 0.35% (n = 220,000); in the data active = activation above about 11%;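 note: 0% = DMSO vehicle and 100% = reference agonist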
S1P3 antagonist = blocks the human S1P3 receptor; Q99500; inhibition, % at 4.98 µM; actives 0.27% (n = 170,000); AID 485; CHO S1P3 NFAT-BLA reporter, FRET fluorescence, antagonist mode;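 active = inhibition above the plate cutoff, the mean inhibition of test wells on that plate plus 3 SD, cut at about 28% in these data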;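 note: cells challenged with S1P at its EC80 of 0.8 µM; blue over green emission ratio from cleaved BLA substrate after 4 h stimulation; 0% = S1P-stimulated wells and 100% = unstimulated DMSO-only wells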
EP2 cAMP induct = EP2 receptor cAMP induction, counter-screens negative | calls only at 20 µM (by protocol) | actives 47% (n = 1,300) | C6 glioma EP2 cells, cAMP HTRF induction; plus low (about EC15) PGE2 agonist | shares compounds with EP2 modulator;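 active = cAMP induction above 50% in the main assay while under 30% in all four parallel counter assays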;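 note: rat C6 glioma cells stably expressing human EP2 receptor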
Numbers without * were called inactive; i = inactive; . = no result shown; + = active, no number. Only some compounds are listed: those with a hit (about 1.9% of all), similar ones and a draw of the others.

SMILES	PGE2 EP2 inh	EP2 modulator	S1P4 antagonist	S1P4 ag	S1P3 antagonist	EP2 cAMP induct
COc1ncnc2c1oc1nc(CC(C)C)c3c(c12)CCCC3	9.0	67.6*	4.0	1.4	-5.3	+
O=C(N1CCC(n2cnc3cccnc32)CC1)C1(c2ccc(Cl)cc2)CCC1	8.1	-35.6	.	.	.	.
CC(C)n1cc(C(=O)N2CCC3(CC2)NC(=O)c2ccccc2O3)cn1	4.0	-6.2	.	.	.	.
COc1ccc(-c2cc(C(F)(F)F)nc(NC3CCCC3)n2)cc1OC	8.2	68.3*	-14.8	-0.5	.	i
O=C(O)c1ccc(C(=O)c2ccccc2)c(C(=O)O)c1	4.5	12.1	.	.	.	.
Cc1sc2nc(C(C)C)n(C3CCN(CC(=O)N(C)C)CC3)c(=O)c2c1C	2.5	-32.1	.	.	.	.
CCn1c(COc2ccc(Cl)cc2)nnc1SCC(=O)Nc1ccc2c(c1)OCO2	9.1	65.2*	11.4	-2.3	9.4	i
COc1ccc(OC)c(-c2c3c([nH]c(=S)c2C#N)CCCC3)c1	6.1	26.7	4.2	-1.1	-10.0	.
O=C(O)CSc1ccc2ccccc2n1	13.9	66.7*	5.3	-1.0	-7.3	i
Cc1cccc(NC(=O)C2CCN(C(=O)c3cccs3)CC2)c1C	4.9	-37.9	.	.	.	.
CN(C(=O)c1ccncc1)c1ccccc1	5.5	19.2	-2.4	-1.3	6.9	.
COc1cc(O)c2c(=O)cc(C)oc2c1CC=C(C)C	8.7	91.8*	.	.	.	+
O=C(Nc1cnc2ccccc2c1)c1cc2ccccc2oc1=O	3.3	3.8	.	.	.	.
CCOc1ccc(C(=O)N2CCCC(c3nc(C)ncc3-c3ccncc3)C2)o1 (centres undefined)	.	-0.1	.	.	.	.
COc1cc(OC)cc(OCC(O)Cn2cnc3ccccc32)c1 (centres undefined)	6.5	-13.4	.	.	.	.
CSc1ncc2c(n1)-c1cc(C)ccc1SC2	13.4	78.2*	4.1	-1.2	.	+
CCCCCCn1c(COc2ccccc2F)nnc1SCC(=O)N1c2ccccc2NC(=O)C1(C)C	11.0	64.3*	-3.5	2.4	.	i
O=C(CSCc1c(Cl)cccc1Cl)Nc1ccccc1-c1ccccc1	6.5	75.0*	-4.5	0.6	6.0	i
CS(=O)(=O)N1CCCc2cc(C(O)CN3CCC(C(F)(F)F)CC3)ccc21 (centres undefined)	4.7	-59.3	.	.	.	.
Nc1nc(N)c2[nH]cnc2n1 (tested in a mixture with another compound)	11.8	27.0	.	.	.	.
COc1cc(N=c2ssnc2Cl)c(OC)cc1Cl	6.6	-51.5	-1.4	0.8	.	.
O=C(Nc1ccccc1N1CCCCC1)c1cccc([N+](=O)[O-])c1	2.8	50.9	6.7	0.4	-20.4	+
Cc1ccccc1OCC(=O)Nc1sc(C(=O)N2CCCC2)c(C)c1C#N	4.3	-22.4	.	.	.	.
CCC(=O)c1ccc2c(c1)N(CCCN(C)C)c1ccccc1S2	25.7	16.4	.	.	.	.
CCCN(CCC)C(C)C(=O)NCC1(c2ccccc2)CCCC1 (centres undefined)	1.0	73.6*	-1.3	0.5	-4.8	+
SMILES	PGE2 EP2 inh	EP2 modulator	S1P4 antagonist	S1P4 ag	S1P3 antagonist	EP2 cAMP induct
C=CCn1c(SCC(N)=O)nc(C)cc1=O	12.1	68.2*	-11.6	-0.3	-8.4	i
CCOC(=O)c1cc(CC)sc1NC(=O)c1ccc2c(c1)OCCO2	11.3	69.2*	16.2	0.4	.	+
CCOC(=O)c1ccccc1NC(=O)CSc1ccccc1	15.6	78.8*	-9.6	0.7	.	i
O=C(NCc1ccco1)C(c1cccs1)N(C(=O)Cc1cccs1)c1ccccc1 (centres undefined)	9.2	83.4*	8.2	-1.2	-30.4	i
COc1ccc(C(=O)CSc2nnc(CCc3ccccc3)n2-c2ccccc2)cc1	5.7	40.2	11.8	-4.2	.	.
CCOC(=O)CN(C(=O)CSc1nnc(Cc2ccccc2)n1-c1ccc(C)cc1)c1ccccc1	11.0	50.3	-17.1	-0.5	.	i
CCn1nnnc1SCC(=O)Nc1cccc(C)n1	9.3	70.0*	-8.4	1.2	-20.3	i
CCCc1cc(-c2n[nH]c(=S)n2C(C)c2ccccc2)cs1 (centres undefined)	-0.8	68.1*	-7.1	1.6	.	+
COc1cccc(C(=O)Nc2cccc(OCC(=O)O)c2)c1	5.6	92.6*	1.3	1.1	.	+
CN(C)/C=C1\C(=O)ON=C1c1ccccc1	11.8	7.3	-18.7	1.3	-5.2	.
CSc1nnc2n(-c3ccccc3)c(=O)c3c4c(sc3n12)CCCC4C (centres undefined)	15.7	47.2	.	.	.	.
Cc1ccc(C(=O)N2N=C(c3ccccc3)CC2(O)C(F)(F)F)o1 (centres undefined)	6.9	70.2*	1.9	0.2	11.5	i
Cc1ccc2cc(NC(=O)Cc3ccccc3)ccc2n1	7.0	-23.5	5.2	-0.7	10.3	.
Cc1ccc(C2CC(c3cccs3)=NN2C(=O)c2ccc(Br)o2)cc1 (centres undefined)	9.6	57.2	7.6	-0.7	.	i
Nc1ccc(SC(F)(F)F)cc1C(=O)c1ccccc1	.	69.3*	-0.3	0.0	19.0	i
CCOc1ccccc1NC(=O)c1sc(NC(=O)c2cccs2)c(C(=O)OC)c1C	14.6	23.5	.	.	.	.
CCCC(c1nnnn1C(C)(C)C)N(Cc1ccc(C)cc1)Cc1cc2cc(C)ccc2[nH]c1=O (centres undefined)	6.1	22.1	.	.	.	.
C#CCSc1nc(Cc2ccc(Cl)cc2)nc2ccccc12	3.3	66.9*	-24.2	0.6	.	+
Cc1sc(NC(=O)c2ccccc2F)c(CN2CCCCC2)c1C	17.4	84.2*	-1.8	5.3	3.4	i
Cc1ccc(S(=O)(=O)NCC2COc3ccccc3O2)cc1 (centres undefined)	12.2	-10.7	-5.0	4.0	7.8	.
Cc1ccc(S(=O)(=O)N2c3ccccc3OCC2C(C)(C)C)cc1 (centres undefined)	5.1	88.5*	-18.4	0.6	.	+
CCOC(=O)c1c(-c2ccc(C)o2)csc1NC(=O)CN1CCCCC1	4.3	65.5*	4.1	-1.3	10.2	i
CCC(=O)Nc1sc(C(=O)Nc2ccc(F)cc2)c(C)c1C(=O)OC	8.1	-44.8	.	.	.	.
Cc1cc(C)cc(N(C(=O)CNS(=O)(=O)c2ccccc2)C(C(=O)NCc2ccccc2)c2ccc(C)o2)c1 (centres undefined)	4.5	25.8	19.6	-3.2	5.4	.
CCOC(=O)c1c(-c2ccc(C)cc2)csc1NC(=O)C1CCCO1 (centres undefined)	1.9	33.0	-16.5	-0.8	0.8	.
O=C(CSc1ncnc2sc3c(c12)CCCC3)N1CCCc2ccccc21	28.3	-28.6	.	.	.	.
COc1ccc(C(=O)COC(=O)C(CCSC)NS(=O)(=O)c2ccc(Cl)cc2)cc1 (centres undefined)	9.3	69.5*	3.0	-0.1	-19.0	i
